Among the data in PubChem BioAssay are z-score values, retold here.

Unmarked numbers belong to inactive results.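 The calls were made as follows: active = z-score of at least 1.8 in each of two replicates, scored against plate mean and spread of sample wells; inactive = the rest.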

The experiment can be described thus: viability rescue of complex I mutant cybrids, primary screen, cell-based, galactose medium, ATP luminescence (AID 1645843).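 Also: positive z means more ATP and so rescue of galactose-driven cybrid death.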 As to conditions: complex I mutant cybrid cells, 72 h, hits give high values.
Consider `COc1cccc(CC(=O)NCc2ccsc2)c1`, for which the z-score is -0.32.

As to `CC(=O)NCCC1CCN(C(=O)C(C)(C)Oc2cc(C)ccc2Cl)CC1`, the z-score was -0.545.

For the molecule `CCCC[C@@H]1C[C@@H]1C(=O)N1CCC(n2cc(CC(C)C)nn2)CC1`, the z-score was -0.07.

Take `O=C(Nc1nc(-c2ccccc2)ns1)N1CCN(C2CCCCC2)C(=O)C1`: the z-score was -0.54.

As to `CN1CCN(CC(C)(C)C)CC1CCO` (stereo not given), the z-score is -0.57.

As to `CCCOC1CCCN(C2CCN(c3ccc(F)c(F)c3)CC2)C1` (stereo not given), the z-score was -0.725.

Consider `CC(CCCC(C)(C)O)CCNCC1(c2ccccc2)CCOCC1` (stereo not given), for which the z-score is -0.5.

For the molecule `Cn1ncc(NC(=O)CCc2cn3ccccc3n2)n1`, the z-score was 0.67.

`C1=CCC(CN2CCC(N3CCCC3)CC2)CC1` (stereo not given): the z-score was -0.58.

On to `CC(C)Oc1cccc(C(=O)N2CCC(Cn3cc(C4CC4)nn3)CC2)c1`, for which the z-score was -0.515.

On to `O=C(Nc1ccncc1)c1ccc2c(c1)OCCO2`, for which the z-score was 0.445.

For the molecule `O=C(C1CCCCCC1)N1CCCC(Cn2cc(-c3ccccn3)nn2)C1` (stereo not given), the z-score was -0.33.

Consider `CCCc1cn(C2CCN(C(=O)CC3CC(C)(C)NC(C)(C)C3)CC2)nn1`, for which the z-score was -0.53.

As to `CC(C)C1C(=O)N(C)CCN1C(=O)C1(C)CC1` (stereo not given), the z-score was -0.54.

With `Cc1ccccc1-n1cc(-c2ccnc(NCc3nnc4n3CCCC4)n2)cn1`, the z-score is -0.305.

Take `CC(C)(C)c1cn(CC2CCCN(C(=O)c3cn4cccnc4n3)C2)nn1` (stereo not given): the z-score was 0.425.

Consider `CN(CC1COc2ccccc2O1)C(=O)Nc1nncs1` (stereo not given), for which the z-score is -0.295.

With `Cc1ccc2c(C(=O)N3CCCCC3)cc(-c3cnn(C(C)C)c3)nc2c1`, the z-score is -0.385.

As for `Cc1cc(NC(=O)Cn2c(C)nc(Cl)c2Cl)n(C2CCCCC2)n1`, the z-score was -0.41.

Consider `CC(=O)c1cc(CC(=O)NCc2cc(F)c(F)cc2F)cs1`, for which the z-score was -0.01.

With `CN1CCN(C2CCCCCC2)CC1CCO` (stereo not given), the z-score is -0.575.

As to `CC(CCCC(C)(C)O)CCNC(C1CC1)C1CC1` (stereo not given), the z-score is -0.515.

With `CC(=O)c1c(C)nn(CC(=O)Nc2ccc(N3CCOCC3)cc2)c1C`, the z-score was -0.6.

Regarding `CC1(C)CCN(C(=O)c2cc(-c3cnc(C4CC4)nc3)nc3ccc(F)cc23)C1`, the z-score is -0.54.

As to `Cc1cc(C)c(C(=O)N2CCCCC2CCN2CCCC2=O)cc1C` (stereo not given), the z-score was -0.46.

As to `c1ccc(C(CCn2ccnc2)NC2CCCCCC2)cc1` (stereo not given), the z-score is -0.47.

`COc1cccc2ccc(-c3ccccc3)nc12`: the z-score was -0.375.

For `O=C(C(=O)N1CCCCC1c1nc2ccc(F)cc2[nH]1)c1ccccc1` (stereo not given), the z-score was 0.05.

For `COc1cccc(-n2cc(-c3ccnc(N(C)Cc4cccnc4)n3)cn2)c1`, the z-score was 0.62.

In the case of `Cc1ccc(C(=O)N2CCNC(=O)C2Cc2ccccc2)cc1F` (stereo not given), the z-score is -0.505.

Consider `O=c1cc(CCn2cccn2)nc(-c2ccc(CN3CCC[C@@H](O)C3)cc2)[nH]1`, for which the z-score is -0.025.

Regarding `CC(C)c1ncc(C(=O)N2CCC(n3cc(-c4ccccn4)nn3)CC2)cn1`, the z-score is 0.26.

As to `CC(CCN1CCC(n2cc(CCO)nn2)CC1)CC(C)(C)C` (stereo not given), the z-score is -0.485.

Take `CC1(C)CCN(C(=O)c2cc(-c3cnc(C4CC4)nc3)nc3cc(F)ccc23)C1`: the z-score was -0.56.

As to `Cc1nn(C)c(C)c1-c1ccnc(N2CCC(c3ccccc3Cl)C2)n1` (stereo not given), the z-score is -1.27.

`Cc1nsc(NC(=O)N2CCCC2C)n1` (stereo not given): the z-score was -0.04.

`O=c1c2cccc(F)c2ncn1CCC1CCCCN1C1CCCC1` (stereo not given): the z-score was -0.825.

Regarding `COc1cccc(OC)c1-c1noc(CCN2C(=O)COc3ccccc32)n1`, the z-score was 1.39.

With `CCCC(CCC)N[C@H](CO)Cc1ccccc1`, the z-score was -0.345.

On to `COC(=O)c1ccc(C(=O)N2CCNC(=O)C2Cc2ccccc2)cc1` (stereo not given), for which the z-score was -0.49.
